Source: PubChem BioAssay
NTMT1 inhibitor = blocks human N-terminal methyltransferase 1 activity | Potency, µM (series often up to 114 µM), for the others: at the highest dose activity change, negative = inhibition, hits mostly inhibitors | Q9BV86 | 59,000 tested, 2.5% active | NTMT1 MTase-Glo SAH luminescence, purified enzyme;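 note: potency is the fitted concentration of half-maximal effect; plate controls were DMSO vehicle for no effect and no enzyme for full effect; nearly all actives have a fitted effect of over 65% in size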
GALK inh = inhibits human galactokinase; P51570; recombinant GALK, Kinase-Glo ATP luminescence, 1 h; Potency, µM (doses to about 57.5 µM), for inactives: at the highest dose activity, negative = inhibition, hits mostly inhibitors; 44,000 tested, under 10 active;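 note: plate controls were full GALK reaction for no effect and reaction lacking GALK for full effect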
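Luminescent ATP-depletion readout (Kinase-Glo Plus, 10 min) after 1 h RT reaction of 5 nM GALK, 35 uM ATP, 100 uM galactose, pH 8.0 HEPES buffer. Decreased kinase activity scored as inhibition.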
PTAP-TSG101 blk = TSG101-PTAP interaction inhibition, HIV-1 budding; Q99816; Potency, µM (doses to about 115 µM), hits mostly inhibitors; Fluorescence polarization, FITC-PTAP peptide/Tsg101, 20 min; AID 1347069; 44,000 tested, under 10 active; note: potency is the fitted concentration of half-maximal effect; 0% is about no effect
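Fluorescence polarization: Tsg101 binding domain (10 uM final) in 10 mM HEPES pH 7.5, 0.15 M NaCl, 0.01% Tween 20, 3 mM EDTA, 0.1 mM TCEP; compounds pinned; FITC-PTAP peptide 50 nM final; 20 min, r.t.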
B2AR arrestin ag = ADRB2 beta-arrestin recruitment | P07550 | HTLA Tango cells, beta-arrestin recruitment, luciferase luminescence, 18 h | Potency, µM (doses to about 46.1 µM), hits mostly activators | 44,000 tested, under 10 active;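 note: potency is the fitted concentration of half-maximal effect; 0% = DMSO and full agonism = EC100 isoproterenol or metaproterenol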
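Tango cells (recombinant beta2-AR, beta-arrestin, tTA-driven luciferase), 1500/well in DMEM 1% FBS, treated 18 h at 37 °C with compounds up to 46 µM; luciferin mix added, luminescence read after 15 min; %activity curves fitted and curve-classed.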
GPR32 ag = GPR32 (DRV1) agonism, beta-arrestin recruitment. O75388. CHO-K1 GPR32 beta-arrestin PathHunter luminescence, 90 min; zero percent set by DMSO-only wells. activation, % at 76.9 µM. 48,000 tested, 2.5% active. AID 1346428;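 active = activation of at least 60% and not above a set upper limit, about 1 call in 100 departs from these limits; inconclusive = activation of 40% to 60%, or above that upper limit; inactive = activation under 40%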; note: 0% is about no effect
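GPR32 activation in stably transfected CHO-K1 cells, detected as beta-arrestin recruitment by enzyme-fragment complementation. Compound exposure: 90 min, 37 °C.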
GALC G270D up = enhancers of human galactocerebrosidase G270D mutant activity in cells; 145M-Twi-hGALC-G270D cells (Twitcher mouse brain line with human GALC G270D), HMU-beta-Gal fluorescence, 48 h; P54803; AID 1159614; Potency, µM (highest dose often 57.5 µM), usual class: activators; 45,000 tested, 0.1% active; note: potency is the fitted concentration of half-maximal effect; 0% is about no effect; nearly all actives have a fitted effect of over 65% in size
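Fluorogenic HMU-b-Gal hydrolysis (0.1 mM final, pH 5.2 citrate-phosphate with 1 mg/mL sodium taurocholate; carbonate stop buffer) measures mutant GALC activity after compound treatment of live 145M-Twi Twitcher brain cells stably carrying human GALC-G270D, with wild-type GALC line alongside; activation sought.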
DYRK1A inh = blocks recombinant human DYRK1A kinase activity; shares compounds with NTMT1 inhibitor; recombinant DYRK1A, Kinase-Glo ATP depletion luminescence; Potency, µM (doses to about 76.9 µM), for the others: top-dose activity change, negative = inhibition, actives largely listed as inhibitors; 100 tested, 80% active
CLK4 inh = inhibits human CLK4 kinase in Kinase-Glo confirmation | AID 493204 | Potency, µM (titrated, usually from 76.9 µM), inactives show at the highest dose activity, negative = inhibition, actives largely listed as inhibitors | shares compounds with NTMT1 inhibitor | recombinant Clk4, Kinase-Glo ATP luminescence, 4.5 h | 90 tested, 90% active
Sfp qHTS opt = inhibitors of Bacillus subtilis Sfp PPTase, optimization followup; shares compounds with NTMT1 inhibitor; purified Sfp PPTase enzyme activity, qHTS; Potency, µM (doses to about 114 µM), without a hit: top-dose activity change, negative = inhibition, most hits filed as inhibitors; 230 tested, 78% active; AID 540350
HM489 growth = Sfp PPTase inhibitors: growth inhibition of B. subtilis HM489; shares compounds with NTMT1 inhibitor; B. subtilis HM489 (acpS-) growth, BacTiter-Glo, 5 h; Potency, µM (titrated, usually from 114 µM), without a hit: at the top dose activity change, negative = inhibition, hits mostly inhibitors; 220 tested, 50% active; AID 540353
Sfp gel opt = inhibits B. subtilis Sfp PPTase in gel assay | shares compounds with NTMT1 inhibitor | purified Sfp PPTase, gel-based product detection | Potency, µM (highest dose often 250 µM), for inactives: at the top dose activity change, negative = inhibition, usual class: inhibitors | 220 tested, 54% active | AID 540355
Sfp SAR2 = inhibitors of Bacillus subtilis Sfp PPTase, SAR round 2. shares compounds with NTMT1 inhibitor. purified Sfp enzyme, PPTase activity, qHTS. Potency, µM (titrated, usually from 57.1 µM), for the others: at the highest dose activity change, negative = inhibition, actives largely listed as inhibitors. 230 tested, 87% active
hGST A1-1 inh = inhibits hGST A1-1 in Sfp inhibitor counter-screen. shares compounds with NTMT1 inhibitor. hGST A1-1 enzyme activity counter-screen, qHTS. Potency, µM (titrated, usually from 114 µM), for inactives: top-dose activity change, negative = inhibition, actives largely listed as inhibitors. 55 tested, under 10 active
HSD17B4 inh = inhibits human HSD17B4, off-target for HPGD inhibitors. 230 tested, 10% active. purified HSD17B4, estradiol/NAD+, NADH fluorescence. AID 743187. shares compounds with NTMT1 inhibitor. Potency, µM (titrated, usually from 57.1 µM), without a hit: at the top dose activity change, negative = inhibition, usual class: inhibitors
Target sequence (P51659 whole entry, looked up): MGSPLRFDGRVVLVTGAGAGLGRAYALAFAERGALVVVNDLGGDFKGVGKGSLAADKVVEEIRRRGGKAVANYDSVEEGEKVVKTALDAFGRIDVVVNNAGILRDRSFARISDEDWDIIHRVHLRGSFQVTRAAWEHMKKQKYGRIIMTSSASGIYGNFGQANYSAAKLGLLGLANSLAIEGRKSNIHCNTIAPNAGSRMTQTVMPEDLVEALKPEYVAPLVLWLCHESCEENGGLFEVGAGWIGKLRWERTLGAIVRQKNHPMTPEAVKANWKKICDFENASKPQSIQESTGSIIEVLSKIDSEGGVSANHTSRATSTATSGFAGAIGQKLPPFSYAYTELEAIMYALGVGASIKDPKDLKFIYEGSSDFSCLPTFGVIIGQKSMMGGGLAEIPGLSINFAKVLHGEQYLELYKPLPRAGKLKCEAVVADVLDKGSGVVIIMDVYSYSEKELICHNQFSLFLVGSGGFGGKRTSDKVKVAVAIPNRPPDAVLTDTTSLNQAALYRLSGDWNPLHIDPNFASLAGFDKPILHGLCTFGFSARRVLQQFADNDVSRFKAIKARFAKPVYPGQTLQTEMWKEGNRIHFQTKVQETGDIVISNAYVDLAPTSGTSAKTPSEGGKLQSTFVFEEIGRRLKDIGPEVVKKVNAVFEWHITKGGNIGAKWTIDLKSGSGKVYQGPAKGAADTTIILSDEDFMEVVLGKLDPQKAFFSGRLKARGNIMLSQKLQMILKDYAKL
ALDH1A1 inh = ALDH1A1 (human) inhibition, HPGD counter-screen | shares compounds with NTMT1 inhibitor | recombinant ALDH1A1, NADH fluorescence, propionaldehyde/NAD+ | Potency, µM (series often up to 57.1 µM), inactives show at the top dose activity change, negative = inhibition, hits mostly inhibitors | 230 tested, 93% active
Numbers without * were called inactive; i = inactive; ? = inconclusive; / = not tested or not shown; [ ] = dose if it differs, or a comment. An excerpt weighted towards active compounds, which were near 3.6% of everything screened. Unless noted, calls come from the whole dose curve; as a rule, active = well fitted curve in the direction sought with a large enough effect; inconclusive = small, poorly fitted or top-dose-only effect, or another doubt; inactive = no such curve, though single readings can be large; an effect the other way counts as inactive or inconclusive.

SMILES	NTMT1 inhibitor	GALK inh	PTAP-TSG101 blk	B2AR arrestin ag	GPR32 ag	GALC G270D up	others
COc1cc(NC(=O)CSc2nc(-c3ccc(C)cc3)nc3c2Cc2ccccc2O3)cc(OC)c1	-2%	6%	i	i	8	i
COc1ccc2c(c1)CN(C(=O)CCN1CCC(Cc3ccccc3)CC1)CCS2	16%[29.8 µM]	/	/	/	/	/
Cc1ccc(CN(C)c2ncnc3ccc(-c4ccc(CO)o4)cc23)o1	?	/	/	/	/	/	CLK4 inh=0.065µM*
Cc1ccc2cc3cc(C(=O)N4CCN(c5cccc(C(F)(F)F)c5)CC4)sc3nc2c1	13%	2%	i	i	4	i
O=C(O)c1ccc(-c2ccc3ncnc(NCCc4cnc[nH]4)c3c2)o1	-3%	/	/	/	/	/	DYRK1A inh=9.2µM*
Cc1ccc(-n2ncc3c(NC(C)c4ccccc4)ncnc32)cc1 (stereo not drawn)	0%	-2%	i	i	?	i
CCNC(=O)c1ccc(-c2ccc3ncnc(NCCc4cnc[nH]4)c3c2)o1	-3%[57.5 µM]	/	/	/	/	/	CLK4 inh=1.3µM*
Fc1ccc(-c2ccc(CNc3nc(-c4ccccc4C(F)(F)F)nc4ccccc34)cc2)cc1C(F)(F)F	3%	/	/	/	/	/
Cc1ccnc(N(C)C(=S)N2CCN(c3cccc(C(F)(F)F)c3)CC2)c1	-5%	/	/	/	/	/	Sfp qHTS opt=?;HM489 growth=?;Sfp gel opt=?;Sfp SAR2=?;HSD17B4 inh=-18%;ALDH1A1 inh=19µM*
OCc1ccccc1O	37%[57.5 µM]	/	/	/	-21	i
Cc1ccc(/C=C/C(=O)Nc2ccc(S(N)(=O)=O)cc2)o1	?	6%	i	i	12	i
Cc1cc(-c2nnc3n2CCCCC3)c(C)n1-c1ccc(Cl)c(Cl)c1	19%	/	/	/	/	/	HSD17B4 inh=11%;ALDH1A1 inh=0.61µM*
O=C(Nc1nc(-c2ccccc2)cs1)c1ccccc1S(=O)(=O)Nc1nccs1	14%	/	/	/	/	/
Cc1nc(CSc2ncnc3ccc(-c4ccc5c(c4)OCO5)cc23)cs1	?	/	/	/	/	/	DYRK1A inh=2.6µM*
CCOCCCn1c(=N)c(C(=O)NCC2CCCO2)cc2c(=O)n3cc(C)ccc3nc21 (stereo not drawn)	-7%	3%	i	i	-5	i
Cc1cccc(C(=O)Nc2nnc(S(=O)(=O)N3CCOCC3)s2)c1	5%	-9%	i	i	?	i
C[C@@H]1CC(=O)Nc2cccc(-c3cnn(C(C)(C)C)c3)c2N1	14%	/	/	/	/	/
CCN(c1ccccc1)c1nnc(NC(=O)Nc2cccc(C(F)(F)F)c2)s1	8%	-1%	i	i	5	i
Cc1cc(-c2nnc3n2CCCCC3)c(C)n1-c1cccc(C#N)c1	18%	/	/	/	/	/	HSD17B4 inh=0%;ALDH1A1 inh=?
Cc1ccc(CNc2ncnc3ccc(-c4ccc([C@@H](C)O)o4)cc23)o1	?	/	/	/	/	/	CLK4 inh=0.18µM*
Cc1ccsc1CN(C)c1ncnc2ccc(-c3ccc(COC(=O)N(C)C)o3)cc12	/	/	/	/	/	/	CLK4 inh=1.5µM*
Cc1ccc(Nc2cc(-c3ccccc3)nc(C)n2)cc1	6%	-12%	i	i	-6	i
